“And” between values parts separate entries of the source, which are not always exact repeats. Equal entries are not always repeated. Inconclusive results are not listed. Some compounds were tested as several samples or in several runs, with calls that do not always agree. The source made the active and inactive calls. Unless noted, the call rests on the fitted dose curve.
Legend:
[1] = qHTS assay to identify small molecule agonists of the vitamin D receptor (VDR) signaling pathway - cell viability counter screen (AID 743224; active means well fitted curve in the direction sought with a large enough effect in the repeat runs; an effect the other way counts as inactive or inconclusive; further: nearly all actives have a fitted effect of over 50% in size; further: potency means the concentration at half of the fitted maximal effect)
Outline: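 Cytotoxicity counter screen: VDR-bla cells, 16 h compound exposure at 37C, 5% CO2; CellTiter-Glo luminescence, 30 min RT, same wells as bla read.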

[2] = qHTS assay to identify small molecule antagonists of the vitamin D receptor (VDR) signaling pathway - cell viability counter screen (AID 743225; active means well fitted curve in the direction sought with a large enough effect in the repeat runs; an effect the other way counts as inactive or inconclusive; further: nearly all actives have a fitted effect of over 50% in size)
Outline: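 In this counter screen, VDR-bla HEK 293T cells receive test compound plus 3 nM final calcitriol for 16 h at 37C. Room-temperature steps of 2 h with the beta-lactamase substrate, then 30 min with CellTiter-Glo, precede the luminescence read.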

[3] = qHTS assay to identify small molecule agonists of the NFkB signaling pathway (AID 1159509; active means well fitted curve in the direction sought with a large enough effect in the signal ratio in the repeat runs, not every such curve was filed as active; the % refers to the signal ratio; further: series mostly up to about 61 µM)
Outline: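 Agonist activity was read as beta-lactamase-driven FRET change (460 and 530 nm emission, 405 nm excitation) following 1.5 hr substrate loading at room temperature. Beforehand, ME-180 NFkB-bla reporter cells were treated with compounds for 5 hr at 37 C.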

[4] = qHTS assay to identify small molecule agonists of the NFkB signaling pathway - cell viability counter screen (AID 1159515); further: series mostly up to about 61 µM; nearly all actives have a fitted effect of over 55% in size
Outline: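 ME-180 NFkB-bla cells, 2,000/well; overnight attach; compound 5 hr, 37 C/5% CO2; LiveBLAzer substrate 1.5 hr RT; then CellTiter-Glo in same wells, 30 min RT, luminescence read.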

[5] = qHTS assay to identify small molecule agonists of the endoplasmic reticulum stress response signaling pathway (AID 1159516; active means well fitted activation curve with a large enough effect in the signal ratio in the repeat runs, not every such curve was filed as active; the % refers to the signal ratio)
Outline: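 HeLa ESRE-bla reporter line; cpd 5 h, 37 C/5% CO2; LiveBLAzer B/G FRET substrate 2 h RT; ex 405, em 460/530 nm.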

[6] = qHTS assay to identify small molecule agonists of the endoplasmic reticulum stress response signaling pathway - cell viability counter screen (AID 1159517);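 further: HeLa cells carrying an ER stress response element beta-lactamase reporter; series mostly up to about 61 µM; nearly all actives have a fitted effect of over 50% in size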
Outline: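 In parallel with the ESRE reporter read, cytotoxicity was scored by CellTiter-Glo luminescence (30 min, room temperature) on HeLa ESRE-bla cells dosed for 5 hr.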

[7] = qHTS assay to identify small molecule antagonists of the retinoid-related orphan receptor gamma (ROR-gamma) signaling pathway - cell viability counter screen (AID 1159520; active means well fitted curve in the direction sought with a large enough effect in the repeat runs; an effect the other way counts as inactive or inconclusive; further: nearly all actives have a fitted effect of over 50% in size)
Outline: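 Tet-on ROR gamma CHO cells were given compounds for 2 hr, then doxycycline hyclate at 1 uM final, and incubated 16 hr at 37 C. Viability was measured as ATP content by CellTiter-Glo luminescence.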

[8] = target: Nuclear receptor ROR-gamma (Homo sapiens) (UniProt P51449); experiment: qHTS assay to identify small molecule antagonists of the retinoid-related orphan receptor gamma (ROR-gamma) signaling pathway (AID 1159521; active means well fitted curve in the direction sought with a large enough effect in the repeat runs; an effect the other way counts as inactive or inconclusive)
Outline: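 Screening format: cell-based luciferase reporter in CHO cells with doxycycline-inducible RORγ. Compound pre-exposure lasts 2 h, doxycycline is 1 uM final, induction runs 16 h at 37 C, and ONE-Glo luminescence is read.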

[9] = qHTS assay to identify small molecule agonists of the AP-1 signaling pathway - cell viability counter screen (AID 1159525); further: nearly all actives have a fitted effect of over 55% in size
Outline: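 Same-well cytotoxicity counter screen of the Tox21 10K library in ME-180 cells. The readout is ATP-dependent luminescence after 5 h compound treatment. Data are normalised to DMSO and tetra n-octyl ammonium bromide controls.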

[10] = qHTS assay to identify small molecule agonists of the AP-1 signaling pathway (AID 1159526)

Measured: Potency

Cl[C@H]1OCCO[C@@H]1Cl
inactive: [1] | [2] | [3] | [4] | [5] | [6] | [7] | [8] | [9] | [10]

Cc1cccc(C)c1N
inactive: [1] | [3] | [4] | [5] | [6] | [7] | [8] | [9] | [10]

CCCOC(=O)c1ccccc1C(=O)OCCC
inactive: [1] | [3] | [4] | [5] | [6] | [7] | [8] | [10]

O=[N+]([O-])c1ccc(Cl)cc1
inactive: [3] | [4] | [5] | [6] | [7] | [8] | [9] | [10]

COC(=O)Nc1cccc(OC(=O)Nc2cccc(C)c2)c1
inactive: [1] | [3] | [4] | [5] | [6] | [7] | [8] | [10]

OCC(O)CCl (centres undefined)
inactive: [1] | [3] | [4] | [5] | [6] | [7] | [8] | [9] | [10]

FC(F)(F)c1ccc(Cl)cc1
inactive: [1] | [3] | [4] | [5] | [6] | [7] | [8] | [9] | [10]

C=CC(=O)OCCCCCC(C)C
inactive: [1] | [3] | [4] | [5] | [6] | [7] | [8] | [9] | [10]

NNc1ccccc1
inactive: [1] | [3] | [4] | [5] | [6] | [7] | [8] | [9] | [10]

Oc1ccc(Cl)cc1
inactive: [1] | [2] | [3] | [4] | [5] | [6] | [7] | [8] | [9] | [10]

[N-]=[N+]=CC(=O)OC[C@H](N)C(=O)O
inactive: [1] | [3] | [4] | [5] | [6] | [7] | [8] | [9] | [10]

Nc1ncc([N+](=O)[O-])s1
inactive: [1] | [2] | [3] | [4] | [5] | [6] | [7] | [8] | [9] | [10]

Cl/C=C/Cl
inactive: [1] | [3] | [4] | [5] | [6] | [7] | [8] | [9] | [10]

C=CCN=C=S
inactive: [3] | [4] | [5] | [6] | [7] | [8] | [9] | [10]

Cc1ccccc1N
inactive: [1] | [3] | [4] | [5] | [6] | [7] | [8] | [9] | [10]

CC(C)c1cccc(C(C)C)c1O
inactive: [2] | [3] | [4] | [5] | [6] | [7] | [8] | [9] | [10]

CCOP(=S)(OCC)Oc1cc(C)nc(C(C)C)n1
inactive: [2] | [3] | [4] | [5] | [6] | [7] | [8] | [9] | [10]
inactive and 24.5 µM (active): [1]

C[C@H]1C(=O)O[C@@H]2CCN3CC=C(COC(=O)[C@](C)(O)[C@]1(C)O)[C@H]23
inactive: [2] | [3] | [4] | [5] | [6] | [7] | [8] | [9] | [10]

Nc1nc(N)nc(NC2CC2)n1
inactive and 43.6 µM (active): [1]
inactive: [3] | [4] | [5] | [6] | [7] | [8] | [9] | [10]

CN(C)C(=O)C(c1ccccc1)c1ccccc1
inactive: [1] | [2] | [3] | [4] | [5] | [6] | [7] | [8] | [9] | [10]

Nc1cc(Cl)cc(Cl)c1
inactive: [1] | [3] | [4] | [5] | [6] | [7] | [8] | [9] | [10]

N#Cc1cccc(C#N)c1
inactive: [1] | [3] | [4] | [5] | [6] | [7] | [8] | [10]

Cc1ccc(O)c(C)c1
inactive: [3] | [4] | [5] | [6] | [7] | [8] | [9] | [10]

OCCCCO
inactive: [3] | [4] | [5] | [6] | [7] | [8] | [10]

Cc1cccc(C)c1NC(=O)CN1CCCC1=O
inactive: [1] | [3] | [4] | [5] | [6] | [7] | [8] | [10]

COc1nc(NC(C)C)nc(NC(C)C)n1
inactive: [3] | [4] | [5] | [6] | [7] | [8] | [9] | [10]

Cc1ccc(N)cc1
inactive: [1] | [3] | [4] | [5] | [6] | [7] | [8] | [9] | [10]

CCOP(=S)(OCC)Oc1ccc([N+](=O)[O-])cc1
inactive: [1] | [3] | [4] | [5] | [6] | [7] | [8] | [10]

CSc1nnc(C(C)(C)C)c(=O)n1N
inactive: [1] | [3] | [4] | [5] | [6] | [7] | [8] | [10]
